Active and inactive are the calls of the source. How the source made its calls: active means hit-call score of the fitted dose curve at least 0.9, where 1 is the maximum; inactive means score below 0.9.
Experiment: ATG_M_06_CIS: Attagene CIS-FACTORIAL HepG2 Assay for M06 Transcription Factor (Internal Marker) (AID 2282950)
Details: HepG2 Attagene CIS-FACTORIAL M06 internal marker reporter; actives raise or lower the signal
Procedure: ATG_CIS is a cell-based, multiplexed-readout assay that uses HepG2, a human liver cell line, with measurements taken at 24 hours after chemical dosing in a 24-well plate.ATG_M_06_CIS is one of 52 assay component(s) measured or calculated from the ATG_CIS assay. It is designed to make measurements of mRNA induction, a form of inducible reporter, as detected with fluorescence intensity signals by Reverse transcription polymerase chain reaction (RT-PCR) and Capillary electrophoresis technology.Data from the assay component ATG_M_06_CIS was analyzed into 1 assay endpoint. This assay endpoint, ATG_M_06_CIS, was analyzed with bidirectional fitting relative to DMSO as the negative control and baseline of activity. Using a type of inducible reporter, measures of mRNA for gain or loss-of-signal activity can be used to understand the background control at the transcription factor-level as they relate to the gene . Furthermore, this assay endpoint can be referred to as a secondary readout, because this assay has produced multiple assay endpoints where this one serves a background control function. To generalize the intended target to other relatable targets, this assay endpoint is annotated to the background measurement intended target family, where the subfamily is internal marker.
Human liver HepG2 cells are transiently transfected with multiple reporter transcription units (MRTUs) in 6-well plates using FuGene 6 reagent (Roche; 3 ml FuGene/1 mg DNA). The MRTU constructs are regulated by a cis-regulating element (promoter). […] A major difference between the CIS and TRANS system is that in CIS activities of endogenous TFs are measured, whereas the TRANS assay evaluates changes in activities of exogenous, chimeric NR-Gal4 proteins. […] At the end of 24 hour incubation, total RNA was isolated using TriZol reagent (Invitrogen). The isolated RNA is then reverse-transcribed using oligo(dT) primer and Mo-MLV reverse transcriptase (Invitrogen) with DNAse I (Ambion) treatment for 30 min. The one-tenth of the produced cDNA was amplified by PCR using Taq DNA polymerase (Invitrogen) and two reporter sequence-specific primers. The PCR products were fluorescently labeled by primer extension with 6-arboxyfluorescein (6-FAM) 5'-labeled reporter sequence-specific primer (2 min at 95 C, 20 s at 68 C and 10 min at 72 C) and these products were digested with 5U of HpaI (New England Biolabs) for 2h at 37 C. The fragments were purified using Qiaquick PCR columns (Qiagen), analyzed on an ABI 3130xL genetic analyzer (Applied Biosystems) with peak positions identified by using a set of X-rhodamine (ROX)-labeled MapMarker1000 molecular weight standards (BioVentures). The raw capillary electrophoresis data was processed using Attagraph software (Attagene).

Row | Compound | outcome
1 | CN(C)C(=S)SSC(=S)N(C)C | inactive
2 | CCOC(=O)C(Cl)Cc1cc(-n2nc(C)n(C(F)F)c2=O)c(F)cc1Cl (stereo not given) | inactive
3 | CNC(=O)ON=CC(C)(C)SC | inactive
4 | CCNc1nc(Cl)nc(NCC)n1 | inactive
5 | CS/C(C)=N/OC(=O)N(C)SN(C)C(=O)O/N=C(\C)SC | inactive
6 | CCCCNC(=O)OCC#CI | inactive
7 | N#CC(CCc1ccc(Cl)cc1)(Cn1cncn1)c1ccccc1 (stereo not given) | inactive
8 | CC(C)(C)c1ccc(CSc2cnn(C(C)(C)C)c(=O)c2Cl)cc1 | inactive
9 | CCOC(=O)CC(SP(=S)(OC)OC)C(=O)OCC (stereo not given) | inactive
10 | CC(Oc1ccc(Cl)cc1Cl)C(=O)O (stereo not given) | inactive
11 | CCCCNC(=O)n1c(NC(=O)OC)nc2ccccc21 | inactive
12 | Cc1ccc(-c2c(Cl)nc(C#N)n2S(=O)(=O)N(C)C)cc1 | inactive
13 | CCCN(CCC)c1c([N+](=O)[O-])cc(S(N)(=O)=O)cc1[N+](=O)[O-] | inactive
14 | COc1nc(C)nc(NC(=O)NS(=O)(=O)c2ccccc2CCC(F)(F)F)n1 | inactive
15 | C#CCOS(=O)OC1CCCCC1Oc1ccc(C(C)(C)C)cc1 (stereo not given) | inactive
16 | CCON=C(CC)C1=C(O)CC(c2c(C)cc(C)cc2C)CC1=O (stereo not given) | inactive
17 | CCCCC(CC)COC(=O)c1ccccc1C(=O)OCC(CC)CCCC (stereo not given) | inactive
18 | C=CC1(C)OC(=O)N(c2cc(Cl)cc(Cl)c2)C1=O (stereo not given) | inactive
19 | Oc1ccccc1-c1ccccc1 | inactive
20 | Cc1cc(Cl)ccc1OCC(=O)O | inactive

Row | Compound | outcome
21 | CCOP(=S)(OCC)SCn1c(=O)oc2cc(Cl)ccc21 | inactive
22 | N#Cc1cc(Br)c(O)c(Br)c1 | inactive
23 | O=C(Nc1ccccc1)Nc1ccnc(Cl)c1 | inactive
24 | CON(C)C(=O)Nc1ccc(Cl)c(Cl)c1 | inactive
25 | CO/C=C(/C(=O)OC)c1ccccc1Oc1cc(Oc2ccccc2C#N)ncn1 | inactive
26 | OC(c1ccc(Cl)cc1)(c1cncnc1)c1ccccc1Cl (stereo not given) | inactive
27 | COc1nc(NC(C)C)nc(NC(C)C)n1 | inactive
28 | Cc1c(F)c(F)c(COC(=O)C2C(/C=C(\Cl)C(F)(F)F)C2(C)C)c(F)c1F (stereo not given) | inactive
29 | CCc1nn(C)c(C(=O)NCc2ccc(C(C)(C)C)cc2)c1Cl | inactive
30 | C=CCC1=C(C)[C@@H](OC(=O)[C@@H]2[C@@H](C=C(C)C)C2(C)C)CC1=O | inactive
31 | Fc1ccc(Oc2ccnc3cc(Cl)cc(Cl)c23)cc1 | inactive
32 | CNC(=S)S | inactive
33 | COP(N)(=O)SC (stereo not given) | inactive
34 | O=C(O)c1nc(Cl)ccc1Cl | inactive
35 | COP(=S)(OC)Oc1nc(Cl)c(Cl)cc1Cl | inactive
36 | CCOc1cc(Oc2ccc(C(F)(F)F)cc2Cl)ccc1[N+](=O)[O-] | inactive
37 | COC(=O)C(C)Oc1ccc(Oc2ccc(Cl)cc2Cl)cc1 (stereo not given) | inactive
38 | N#Cc1nn(-c2c(Cl)cc(C(F)(F)F)cc2Cl)c(N)c1S(=O)C(F)(F)F (stereo not given) | inactive
39 | C=CCC1=C(C)C(OC(=O)C2C(C=C(C)C)C2(C)C)CC1=O (stereo not given) | inactive
40 | CC(C)Oc1cc(-n2nc(C(C)(C)C)oc2=O)c(Cl)cc1Cl | inactive

— PubChem BioAssay (EPA / NIEHS)
